Experimental data reported in the supplement of paper PMC6555819.

Each sequence was assayed on RXRa DBDmut IVT, anti-RXR (DBD mutation: RXRa K156A/R161A, NR concentration 90 nM) (assay: PBM binding z-score (relative to random genomic background probes); higher = stronger binding; sequences stand for … in GC…GCGATTGACAGCGTAGAATGAAGG).
Method in brief: (§1)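 Custom Agilent 4×180K protein-binding microarrays carried double-stranded probes. Their 34-nt variable regions held direct-repeat seeds, single-nucleotide variants, half-site ablations and random human genomic background sequences. Arrays were incubated 1 h with ligand-free nuclear receptor dimers in PBS pH 7.4, 2% milk, 0.02% Triton X-100, 1 mM DTT, 0.2 mg/mL BSA and 0.4 mg/ml salmon testes DNA. Antibodies against each partner (one per run) detected binding, and scanned fluorescence was regression-normalized. Binding z-scores use random background probes as reference.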

In order of falling PBM binding z-score:
1. AGTCAAAGTTCATCTAGGTAACGTCAGATATGCT  4.83
2. TATACAGGGTCAAATGCCAGAGTACGAATGTCGA  3.42
3. ACTTACGGGTCAACGAGGTTATCGCACGCGTATA  3
4. CCTAATTGGTCAAGGTCACACACGCTATAGGTAC  2.36
5. CTCGAAAGGTCGTGCTCAGGTGAGAATACCAAAC  2.05
6. CAAACTAGGTCACAGAGGTAAAAGTCCGTGCGTA  1.95
7. ATCGAAAGGTCGACGAGGTGAATATACACCGTTT  1.7
8. TCATATAGGTAAAAGTTGAAAGTCGGTGTGGTAA  1.69
9. CATACAGGGTCAGCTAGGCCAGAGGAGGGACGGC  1.64
10. AGATTGAGGTTATTAAGATCAGGGAATTGCGGTC  1.55
11. CCTTACGGGTCACTGAAAGGTTATAGCATTTGGA  1.54
12. TCTATTAGTTGAAGGGCAACTGACGAGTCCGTTT  1.49
13. TCATATAGGTAAAAGCTGAAAGTCGGTGTGGTAA  1.45
14. CATACAGGGTCAGCTAGGCCAGAGTGGGGACGGC  1.4
15. AAATGTAGGTTACATCCGGGTCATTCAGGCTATG  1.3
16. TCATATAGATAAAGGTGAAAGTCGAACGATATGA  1.18
17. GTTAGTTGGTCAGTAAAAGGTCACACACCGGTCG  1.14
18. ATATGTAGGTTAGCTGGGGTCGTTCAGACTAGGC  1.08
19. TCTTGTAGATCAATAGAGGTTATGAAAGTGCGCT  1.05
20. AGAATGAGGTTACCAAAGATAAGGGAAACGCTTG  1.02
21. CTAGAAAGGTCGGTTGAGGTGAGTATACGGATAA  1.01
22. TCGAGAAGGTTAGTCGGGGCATTCAGCCAACATA  0.877
23. TCTTCTAGATCAAAGGTTAAGAAAGCCGAAGCCT  0.838
24. TCTTGTAGATCAAAGGTTAAGAATGCCGAAGCCT  0.824
25. GCATATAGGTAATCCAAGGTGAAAGTCCGATTGT  0.551
26. TAGCCTAGGTCATGCGGGCCAGTGTAGTGTCGGC  0.446
27. TGAATGAGGTTAAGGATCAGGGAACGTGGCGTCG  0.394
28. GCTTGCAGGCCATTTGGGTCACTCAATGACGGGC  0.31
29. CCGAGTAGGTTATGGGGAATTCAGGCAACGGTGA  0.287
30. GCGGCTAGGTCAGGTTGGTCAGCTAACGGGTACG  0.271
31. TGAATGAGGTTACAAGATCAGGGAACGTTGCAAA  0.127
32. GCGACTGGGGCATCAGAAGGTTACCATAACTTAA  0.112
33. TCTAGCAGGCCAGAGGGTCACTCATGAGGTACGG  -0.0474
34. CTCGAAAAGTCGGTTGAGGTGAGTATACGGATAA  -0.0991
35. TGAATGAGGTTGAAGATCAGGGAACGTGGCGTCG  -0.182
36. GATACAGGGACAAGGCCAGAGTACGCGTATTGAT  -0.24
37. CCTCGGAGGACAGAAGCTCAGAGCTGTCCGCTTT  -0.29
38. GCGACTGGGGCAAACCAGGTTACCATAAGGTTGG  -0.486
39. CGAGACAGGTGAGAAGGTAACTCAGCCTCGATTA  -0.6
40. GGGACTGGGGCAAAGCAGGTTACCATAAGGTTGG  -1.03

What follows are sequences tested on RXRa homodimer (NR concentration 180 nM) in the same assay as above.
Method in brief: as §1

In order of falling PBM binding z-score:
1. ACTTACGGGTCAACGAGGTTATCGCACGCGTATA  6.75
2. TATACAGGGTCAAATGCCAGAGTACGAATGTCGA  6.54
3. GTTAGTTGGTCAGTAAAAGGTCACACACCGGTCG  6.08
4. CCTTACGGGTCACTGAAAGGTTATAGCATTTGGA  5.63
5. CTCGAAAGGTCGTGCTCAGGTGAGAATACCAAAC  4.93
6. CCTAATTGGTCAAGGTCACACACGCTATAGGTAC  4.64
7. ATCGAAAGGTCGACGAGGTGAATATACACCGTTT  4.64
8. AGTCAAAGTTCATCTAGGTAACGTCAGATATGCT  4.45
9. CATACAGGGTCAGCTAGGCCAGAGTGGGGACGGC  4.23
10. CATACAGGGTCAGCTAGGCCAGAGGAGGGACGGC  4.14
11. CAAACTAGGTCACAGAGGTAAAAGTCCGTGCGTA  3.93
12. TCTTGTAGATCAAAGGTTAAGAATGCCGAAGCCT  3.46
13. AAATGTAGGTTACATCCGGGTCATTCAGGCTATG  3.08
14. TCTTCTAGATCAAAGGTTAAGAAAGCCGAAGCCT  2.95
15. TGAATGAGGTTAAGGATCAGGGAACGTGGCGTCG  2.62
16. TAGCCTAGGTCATGCGGGCCAGTGTAGTGTCGGC  2.6
17. TCTAGCAGGCCAGAGGGTCACTCATGAGGTACGG  2.55
18. CTAGAAAGGTCGGTTGAGGTGAGTATACGGATAA  2.5
19. ATATGTAGGTTAGCTGGGGTCGTTCAGACTAGGC  2.37
20. TGAATGAGGTTACAAGATCAGGGAACGTTGCAAA  2.26
21. AGAATGAGGTTACCAAAGATAAGGGAAACGCTTG  2.18
22. TCATATAGATAAAGGTGAAAGTCGAACGATATGA  1.9
23. TCATATAGGTAAAAGTTGAAAGTCGGTGTGGTAA  1.83
24. TCTTGTAGATCAATAGAGGTTATGAAAGTGCGCT  1.55
25. AGATTGAGGTTATTAAGATCAGGGAATTGCGGTC  1.44
26. GCGGCTAGGTCAGGTTGGTCAGCTAACGGGTACG  1.07
27. TCTATTAGTTGAAGGGCAACTGACGAGTCCGTTT  0.829
28. TGAATGAGGTTGAAGATCAGGGAACGTGGCGTCG  0.787
29. GCGACTGGGGCATCAGAAGGTTACCATAACTTAA  0.743
30. GCTTGCAGGCCATTTGGGTCACTCAATGACGGGC  0.653
31. TCGAGAAGGTTAGTCGGGGCATTCAGCCAACATA  0.644
32. GCGACTGGGGCAAACCAGGTTACCATAAGGTTGG  0.616
33. GGGACTGGGGCAAAGCAGGTTACCATAAGGTTGG  0.55
34. TCATATAGGTAAAAGCTGAAAGTCGGTGTGGTAA  0.496
35. CCGAGTAGGTTATGGGGAATTCAGGCAACGGTGA  0.487
36. GCATATAGGTAATCCAAGGTGAAAGTCCGATTGT  0.399
37. CTCGAAAAGTCGGTTGAGGTGAGTATACGGATAA  0.212
38. CGAGACAGGTGAGAAGGTAACTCAGCCTCGATTA  0.212
39. GATACAGGGACAAGGCCAGAGTACGCGTATTGAT  0.00121
40. CCTCGGAGGACAGAAGCTCAGAGCTGTCCGCTTT  -0.985
